Records with an inconclusive call do not appear. Calls of active or inactive are those of the source. How the source made its calls: active means hit-call score of the fitted dose curve at least 0.9, where 1 is the maximum; inconclusive means response in the unintended direction; inactive means score below 0.9.
Each compound was assayed against human Matrix Metalloproteinase-9 (MMP9), MMP9 (gene 4318) (UniProt P14780) (assay: NVS_ENZ_hMMP9: NovaScreen (NVS) Enzymatic Assay for human Matrix Metalloproteinase-9 (MMP9) (AID 2283190);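 further: cell-free recombinant MMP9 protease activity read by fluorescent substrate signal; active means inhibition seen as loss of fluorescence signal versus DMSO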).
Outline: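 Extracted enzyme, fluorescent substrate, 1 h post-dose read. Single conc 25 uM in duplicate, then concentration series for actives. Activity = signal loss relative to DMSO negative control.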

human Matrix Metalloproteinase-9 (MMP9), MMP9 (gene 4318), sequence (P14780 whole entry, looked up): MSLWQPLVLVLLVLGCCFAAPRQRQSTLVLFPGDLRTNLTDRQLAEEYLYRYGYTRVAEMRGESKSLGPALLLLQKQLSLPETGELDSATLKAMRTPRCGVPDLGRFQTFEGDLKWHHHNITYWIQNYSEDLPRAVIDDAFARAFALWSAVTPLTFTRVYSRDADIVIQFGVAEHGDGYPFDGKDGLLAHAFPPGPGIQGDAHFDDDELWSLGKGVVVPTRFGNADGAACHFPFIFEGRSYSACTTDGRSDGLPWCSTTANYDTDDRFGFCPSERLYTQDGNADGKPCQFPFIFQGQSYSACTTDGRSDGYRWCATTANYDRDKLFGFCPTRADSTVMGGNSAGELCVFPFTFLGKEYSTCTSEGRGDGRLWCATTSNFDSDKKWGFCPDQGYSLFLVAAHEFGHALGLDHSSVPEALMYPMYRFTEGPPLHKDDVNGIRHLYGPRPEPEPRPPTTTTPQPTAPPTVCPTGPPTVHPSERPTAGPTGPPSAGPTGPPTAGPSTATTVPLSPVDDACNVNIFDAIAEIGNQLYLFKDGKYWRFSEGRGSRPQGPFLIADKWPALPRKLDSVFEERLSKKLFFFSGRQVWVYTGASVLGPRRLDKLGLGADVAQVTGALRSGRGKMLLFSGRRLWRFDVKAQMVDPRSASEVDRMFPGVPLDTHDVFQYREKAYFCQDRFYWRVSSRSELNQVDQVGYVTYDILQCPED

AC50, active:
CC(C)(N=C=O)c1cccc(C(C)(C)N=C=O)c1 0.933 µM
CCOCCOCCOCC 15.4 µM
C=C(C)C(=O)OCC(CC)(COC(=O)C(=C)C)COC(=O)C(=C)C 0.749 µM
NC(=S)NNC(N)=S 3.45 µM
C=C(C#N)C(=O)OCC 8.63 µM
O=C1OC[C@H](Cc2cccc(O)c2)[C@H]1Cc1cccc(O)c1 5.03 µM
CC(C)CC(C)CC(O)CC(C)C (stereo not drawn) 5.13 µM
CCC(C)=O 6.96 µM
c1ccc2[nH]cnc2c1 7.49 µM
CSCCC=O 0.684 µM

outcome, inactive:
c1ccc(Oc2ccccc2)cc1
C=CCCCCCCCCCC

The compounds below were run against human Phosphodiesterase 10 (PDE10), PDE10A (gene 10846) (UniProt Q9Y233) (assay: NVS_ENZ_hPDE10: NovaScreen (NVS) Enzymatic Assay for human Phosphodiesterase 10 (PDE10) (AID 2283195)).
Outline: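 Recombinant human PDE10 with fluorescent substrate, 1 h, product separated by electrophoretic mobility shift. Loss of enzyme activity fitted against DMSO; initial screen 25 uM in duplicate, actives run to 50 uM maximum.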

human Phosphodiesterase 10 (PDE10), PDE10A (gene 10846), sequence (Q9Y233 whole entry, looked up): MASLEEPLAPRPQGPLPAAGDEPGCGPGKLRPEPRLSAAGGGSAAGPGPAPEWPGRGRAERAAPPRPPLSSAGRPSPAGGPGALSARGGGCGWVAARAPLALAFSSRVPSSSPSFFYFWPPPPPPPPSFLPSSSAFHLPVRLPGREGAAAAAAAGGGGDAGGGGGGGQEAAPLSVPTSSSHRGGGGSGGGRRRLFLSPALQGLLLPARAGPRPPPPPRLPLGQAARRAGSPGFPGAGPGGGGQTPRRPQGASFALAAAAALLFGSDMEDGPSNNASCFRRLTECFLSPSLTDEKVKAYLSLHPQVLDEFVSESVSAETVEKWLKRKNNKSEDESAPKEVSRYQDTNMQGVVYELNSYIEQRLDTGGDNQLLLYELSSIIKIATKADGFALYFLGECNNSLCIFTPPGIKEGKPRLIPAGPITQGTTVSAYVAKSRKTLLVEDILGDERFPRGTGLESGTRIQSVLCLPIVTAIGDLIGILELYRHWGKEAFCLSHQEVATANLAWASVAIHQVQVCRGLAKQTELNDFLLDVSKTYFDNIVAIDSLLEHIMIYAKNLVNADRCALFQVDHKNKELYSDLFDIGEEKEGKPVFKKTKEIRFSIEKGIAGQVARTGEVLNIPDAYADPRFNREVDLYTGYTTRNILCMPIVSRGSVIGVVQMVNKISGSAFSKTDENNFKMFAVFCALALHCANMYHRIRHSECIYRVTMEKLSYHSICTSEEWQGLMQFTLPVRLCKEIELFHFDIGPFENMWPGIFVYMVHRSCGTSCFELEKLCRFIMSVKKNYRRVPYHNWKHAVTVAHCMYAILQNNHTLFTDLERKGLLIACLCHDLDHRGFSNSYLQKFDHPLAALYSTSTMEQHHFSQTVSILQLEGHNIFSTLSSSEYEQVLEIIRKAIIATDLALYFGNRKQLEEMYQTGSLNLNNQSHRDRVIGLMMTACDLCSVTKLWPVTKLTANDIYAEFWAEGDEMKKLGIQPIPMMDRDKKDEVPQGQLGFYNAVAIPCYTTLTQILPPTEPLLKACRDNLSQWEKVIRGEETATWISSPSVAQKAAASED

outcome, inactive:
COc1cccc(OC)c1O
CC(C)Nc1nc(N)nc(Cl)n1
CCCCC(CC)(CO)CO
CC=Cc1ccc(OCC)c(O)c1
CCC(C)c1cc([N+](=O)[O-])cc([N+](=O)[O-])c1OC(=O)OC(C)C (stereo not drawn)
O=CN1CCOCC1
Cc1ncc([N+](=O)[O-])n1CCO
CCC1CCCCC1
O=C1OC(=O)c2c(Br)c(Br)c(Br)c(Br)c21
CS(=O)(=O)c1ccc(C2=C(c3ccccc3)C(=O)OC2)cc1
Oc1c(Cl)cc(Cl)c(Cl)c1Cc1c(O)c(Cl)cc(Cl)c1Cl
C=C(C)[C@H]1CC=C(C)C(=O)C1

AC50, active:
CCCCSCCCC 1 µM
COc1ccc(OC)c(N=Nc2c(O)ccc3ccccc23)c1 42.3 µM
OCCCCC(O)CO (stereo not drawn) 40.4 µM
C=CC(=O)OCCCC 10.2 µM
O=[N+]([O-])c1cccc(Cl)c1 25 µM

The compounds below were run against human Phosphoinositide 3-kinase alpha (PI3Ka), PIK3CA (gene 5290) (UniProt P42336) (assay: NVS_ENZ_hPI3Ka: NovaScreen (NVS) Enzymatic Assay for human Phosphoinositide 3-kinase alpha (PI3Ka) (AID 2283196)).
Outline: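 Fluorescence/mobility-shift readout of substrate conversion by recombinant enzyme, 1 h post-dosing. Primary screen in duplicate at 25 uM; actives (e.g. ≥30% inhibition) retested in singleton concentration-response, top concentration 50 uM.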

human Phosphoinositide 3-kinase alpha (PI3Ka), PIK3CA (gene 5290), sequence (P42336 whole entry, looked up): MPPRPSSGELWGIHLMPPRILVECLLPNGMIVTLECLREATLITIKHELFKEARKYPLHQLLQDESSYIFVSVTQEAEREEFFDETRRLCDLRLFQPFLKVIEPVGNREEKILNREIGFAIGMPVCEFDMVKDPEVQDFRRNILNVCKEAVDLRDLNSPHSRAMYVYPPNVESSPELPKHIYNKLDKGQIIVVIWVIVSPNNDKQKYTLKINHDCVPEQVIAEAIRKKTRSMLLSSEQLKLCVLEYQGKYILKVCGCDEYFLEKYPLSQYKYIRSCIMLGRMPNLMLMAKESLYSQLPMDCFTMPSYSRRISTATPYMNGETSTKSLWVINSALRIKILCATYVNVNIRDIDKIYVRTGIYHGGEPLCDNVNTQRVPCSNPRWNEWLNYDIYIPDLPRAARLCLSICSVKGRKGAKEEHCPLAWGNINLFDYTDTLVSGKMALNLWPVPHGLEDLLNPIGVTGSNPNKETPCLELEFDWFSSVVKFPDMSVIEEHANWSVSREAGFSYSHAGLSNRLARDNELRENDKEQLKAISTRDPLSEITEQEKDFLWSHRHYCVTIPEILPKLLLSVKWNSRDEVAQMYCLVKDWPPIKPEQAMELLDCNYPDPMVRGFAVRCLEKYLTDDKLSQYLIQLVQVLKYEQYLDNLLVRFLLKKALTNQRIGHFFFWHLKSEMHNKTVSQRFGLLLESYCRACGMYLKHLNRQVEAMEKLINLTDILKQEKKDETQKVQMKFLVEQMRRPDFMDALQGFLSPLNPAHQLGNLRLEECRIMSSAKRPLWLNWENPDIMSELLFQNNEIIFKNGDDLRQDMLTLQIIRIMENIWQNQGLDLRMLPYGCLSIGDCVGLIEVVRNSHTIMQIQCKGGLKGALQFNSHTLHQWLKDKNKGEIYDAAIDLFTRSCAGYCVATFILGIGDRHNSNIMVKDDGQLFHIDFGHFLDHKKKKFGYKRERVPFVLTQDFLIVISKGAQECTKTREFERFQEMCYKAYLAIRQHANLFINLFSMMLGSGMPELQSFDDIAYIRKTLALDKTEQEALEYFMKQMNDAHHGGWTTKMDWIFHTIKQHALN

AC50, active:
CC(C)(N=C=O)c1cccc(C(C)(C)N=C=O)c1 9.87 µM
OCCCCC(O)CO (stereo not drawn) 0.803 µM
Oc1c(Cl)cc(Cl)c(Cl)c1Cc1c(O)c(Cl)cc(Cl)c1Cl 1.96 µM
C=CC(=O)OCCCC 0.00235 µM

outcome, inactive:
CCOc1ccc(NC(=O)CC(C)=O)cc1
NC(=S)NNC(N)=S
O=CN1CCOCC1
Cc1ccc(C)o1
CCCCCCOCCOCCO

Each compound was assayed against sheep Cyclooxygenase-1 (Cox1), PTGS1 (gene 443551) (UniProt P05979) (assay: NVS_ENZ_oCOX1: NovaScreen (NVS) Enzymatic Assay for sheep Cyclooxygenase-1 (Cox1) (AID 2283239);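 further: actives reduce cyclooxygenase activity so potencies are for inhibitors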).
Outline: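 Absorbance read-out of cyclooxygenase activity in a cell-free preparation from sheep seminal vesicles, taken 0.66 hour after dosing. Initial testing was in duplicate at 25 uM, and confirmatory testing was run in concentration series.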

sheep Cyclooxygenase-1 (Cox1), PTGS1 (gene 443551), sequence (P05979 whole entry, looked up): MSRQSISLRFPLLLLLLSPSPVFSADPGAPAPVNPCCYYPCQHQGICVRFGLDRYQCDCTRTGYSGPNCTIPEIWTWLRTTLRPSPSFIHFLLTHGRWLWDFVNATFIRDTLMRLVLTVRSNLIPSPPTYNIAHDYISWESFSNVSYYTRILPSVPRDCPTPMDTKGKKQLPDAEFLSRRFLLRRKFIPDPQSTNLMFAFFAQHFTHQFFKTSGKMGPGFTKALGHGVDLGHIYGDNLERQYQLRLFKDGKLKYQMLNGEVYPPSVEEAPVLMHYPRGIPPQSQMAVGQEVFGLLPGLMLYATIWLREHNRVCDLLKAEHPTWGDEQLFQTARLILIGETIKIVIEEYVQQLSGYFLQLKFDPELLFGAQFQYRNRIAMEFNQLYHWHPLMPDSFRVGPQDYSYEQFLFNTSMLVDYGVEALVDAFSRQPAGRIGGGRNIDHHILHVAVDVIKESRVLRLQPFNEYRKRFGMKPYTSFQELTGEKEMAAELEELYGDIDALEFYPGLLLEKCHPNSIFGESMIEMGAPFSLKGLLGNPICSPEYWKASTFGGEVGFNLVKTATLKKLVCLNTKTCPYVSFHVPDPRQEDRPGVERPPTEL

outcome, inactive:
O=[N+]([O-])c1ccc(O)cc1C(F)(F)F
c1ccc2[nH]cnc2c1

AC50, active:
Oc1c(Cl)cc(Cl)c(Cl)c1Cc1c(O)c(Cl)cc(Cl)c1Cl 15.6 µM

The compounds below were run against D(1A) dopamine receptor (Homo sapiens) (UniProt P21728) (assay: NVS_GPCR_hDRD1: NovaScreen (NVS) G Protein-Coupled Receptor Assay for human Dopamine Receptor D1 (DRD1) (AID 2283269)).
Outline: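 Cell-free radioligand binding to human DRD1 from HEK293 membranes, read 1 h after dosing by filter-based scintillation counting. Loss of signal versus DMSO baseline marks displacement. Primary screen at 25 uM single concentration in duplicate; actives followed up in concentration series.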

D(1A) dopamine receptor (Homo sapiens), sequence (P21728 whole entry, looked up): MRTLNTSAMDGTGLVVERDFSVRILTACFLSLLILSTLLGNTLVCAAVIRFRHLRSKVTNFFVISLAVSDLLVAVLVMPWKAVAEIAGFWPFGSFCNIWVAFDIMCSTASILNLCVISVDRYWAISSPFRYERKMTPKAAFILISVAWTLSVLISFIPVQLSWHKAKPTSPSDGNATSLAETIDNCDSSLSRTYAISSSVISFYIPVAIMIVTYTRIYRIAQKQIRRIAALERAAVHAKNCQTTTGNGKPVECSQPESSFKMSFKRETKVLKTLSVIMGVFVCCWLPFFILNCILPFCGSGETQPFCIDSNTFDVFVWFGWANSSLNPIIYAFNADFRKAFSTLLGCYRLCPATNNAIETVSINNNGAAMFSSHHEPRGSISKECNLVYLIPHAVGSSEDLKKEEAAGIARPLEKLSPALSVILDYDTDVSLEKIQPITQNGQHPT

AC50, active:
CC(C)(N=C=O)c1cccc(C(C)(C)N=C=O)c1 43.7 µM

outcome, inactive:
CCCCSCCCC
CCC1CCCCC1

The compounds below were run against human Neurokinin, NK2 Receptor, TACR2 (gene 6865) (UniProt P21452) (assay: NVS_GPCR_hNK2: NovaScreen (NVS) G Protein-Coupled Receptor Assay for human Neurokinin, NK2 Receptor (AID 2283278);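 further: actives reduce bound radioligand signal relative to DMSO baseline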).
Outline: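 CHO-derived membrane protein, radioligand displacement, filter scintillation read at 4 h post-dose. Single-point 25 uM in duplicate, then concentration series for actives; DMSO as negative control.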

human Neurokinin, NK2 Receptor, TACR2 (gene 6865), sequence (P21452 whole entry, looked up): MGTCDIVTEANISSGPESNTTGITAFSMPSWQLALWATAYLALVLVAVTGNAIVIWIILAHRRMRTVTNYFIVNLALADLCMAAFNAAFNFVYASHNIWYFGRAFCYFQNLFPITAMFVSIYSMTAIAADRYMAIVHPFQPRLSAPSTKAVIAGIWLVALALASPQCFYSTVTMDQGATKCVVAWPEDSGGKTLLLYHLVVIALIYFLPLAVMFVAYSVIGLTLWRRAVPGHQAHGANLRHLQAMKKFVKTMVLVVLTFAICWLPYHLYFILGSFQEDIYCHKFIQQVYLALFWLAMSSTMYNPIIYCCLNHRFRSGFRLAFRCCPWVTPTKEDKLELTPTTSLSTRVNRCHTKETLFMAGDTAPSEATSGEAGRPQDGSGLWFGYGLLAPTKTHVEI

outcome, inactive:
CC(C)(N=C=O)c1cccc(C(C)(C)N=C=O)c1
NC(=S)NNC(N)=S

AC50, active:
COc1ccc(OC)c(N=Nc2c(O)ccc3ccccc23)c1 25 µM

The compounds below were run against human Opioid Receptor Mu (Opiate Mu), OPRM1 (gene 4988) (UniProt P35372) (assay: NVS_GPCR_hOpiate_mu: NovaScreen (NVS) G Protein-Coupled Receptor Assay for human Opioid Receptor Mu (Opiate Mu) (AID 2283290);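 further: hits lower bound tracer signal versus DMSO meaning displacement of the ligand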).
Method: NVS_GPCR_hOpiate_mu is a biochemical, single-readout assay that uses extracted gene-proteins from CHO in a cell-free assay. Measurements were taken 2.5 hours after chemical dosing in a 96-well plate.NVS_GPCR_hOpiate_mu is one of one assay component(s) measured or calculated from the NVS_GPCR_hOpiate_mu assay. It is designed to make measurements of radioligand binding, a form of binding reporter, as detected with scintillation counting signals by Filter-based radiodetection technology.Data from the assay component NVS_GPCR_hOpiate_mu was analyzed into 1 assay endpoint. This assay endpoint, NVS_GPCR_hOpiate_mu, was analyzed in the positive analysis fitting direction relative to DMSO as the negative control and baseline of activity. Using a type of binding reporter, loss-of-signal activity can be used to understand changes in the binding as they relate to the gene OPRM1. Furthermore, this assay endpoint can be referred to as a primary readout, because the performed assay has only produced 1 assay endpoint. To generalize the intended target to other relatable targets, this assay endpoint is annotated to the gpcr intended target family, where the subfamily is rhodopsin-like receptor.
Binding assays used specific radioligands (tritiated, iodinated) with non-radioactive competitive displacement ligands in agonist or antagonist protocols (as indicated) and various reference compounds and inhibitors to titrate specific binding to receptors and transporters. Most enzyme assays (CYPs, kinases, phosphatases, proteases, HDACs) used recombinant protein and specific substrates (fluorescence mostly, some colorimetric and radioactive) and inhibitors, followed by a biochemical separation of substrate and product. All assays for the biochemical HTS were initially run in duplicate at a single concentration (10 uM for CYP450 assays and 25 uM for all others). […] Each assay was run with positive and negative controls, and concurrent controls on every plate. The follow-up (secondary) screen tested active chemical-pairs in concentration series, as well as a few additional assays not tested in the primary screen, some selected negative inactives, and several cases re-run in the concentration series for confirmatory purposes.

human Opioid Receptor Mu (Opiate Mu), OPRM1 (gene 4988), sequence (P35372 whole entry, looked up): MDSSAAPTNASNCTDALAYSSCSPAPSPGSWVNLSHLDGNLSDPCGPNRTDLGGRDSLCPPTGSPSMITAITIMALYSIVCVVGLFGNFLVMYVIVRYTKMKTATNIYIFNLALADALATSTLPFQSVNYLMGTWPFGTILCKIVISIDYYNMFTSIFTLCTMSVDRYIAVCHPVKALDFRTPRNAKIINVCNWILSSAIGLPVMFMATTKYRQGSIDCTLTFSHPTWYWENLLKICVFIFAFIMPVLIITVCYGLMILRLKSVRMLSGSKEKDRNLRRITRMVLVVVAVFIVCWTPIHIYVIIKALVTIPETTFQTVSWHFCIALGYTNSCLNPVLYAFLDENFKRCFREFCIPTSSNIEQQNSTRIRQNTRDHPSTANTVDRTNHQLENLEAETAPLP

AC50, active:
CC(C)(N=C=O)c1cccc(C(C)(C)N=C=O)c1 32.8 µM
Oc1c(Cl)cc(Cl)c(Cl)c1Cc1c(O)c(Cl)cc(Cl)c1Cl 6.76 µM

outcome, inactive:
NC(=S)NNC(N)=S

The compounds below were run against Sodium channel protein type 1 subunit alpha (Rattus norvegicus) (UniProt P04774) (assay: NVS_IC_rNaCh_site2: NovaScreen (NVS) Ion Channel Assay for rat Sodium Channel, Site 2 (NaCh) (AID 2283322);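 further: hit means loss of radioligand binding signal relative to DMSO so AC50 marks displacement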).
Outline: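 Membranes: rat forebrain. Format: competitive radioligand displacement, filter separation, scintillation readout, 1 h exposure. Primary screen in duplicate at 25 uM; actives retested in concentration series.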

outcome, inactive:
COc1ccc(OC)c(N=Nc2c(O)ccc3ccccc23)c1
CCC1CCCCC1
CS(=O)(=O)c1ccc(C2=C(c3ccccc3)C(=O)OC2)cc1

— PubChem BioAssay (EPA / NIEHS)
